# Screens deposited in PubChem by The Scripps Research Institute Molecular Screening Center.
# OPRM1-OPRD1 ag = agonists of human mu-delta opioid receptor heterodimerization. P35372+P41143. cells, OPRM1-OPRD1 heterodimerization, luminescence. activation, % at 9.3 µM. hit rate 0.3% among 340,000. AID 504326; in the data active means activation above about 18%
# HTR5A ag ctr = activates human HTR5A in OPRM1-OPRD1 agonist counter-screen; P47898; HTR5A agonist assay, luminescence, cell-based; activation, % at 9.3 µM; hit rate 0.61% among 340,000; AID 504692; in the data active means activation mostly above about 9.5%, no sharp cut-off; inactive means mostly below about 7.6%
# OPRM1-OPRD1 inv = mu-delta opioid heterodimer inverse agonism | inhibition, % at 9.3 µM | AID 504357 | cell-based MOR-DOR heterodimer luminescence | hit rate 0.21% among 340,000; in the data active means inhibition above about 22%, passing the limit was not always enough
# HTR5A inv ctr = counter-screen for OPRM1-OPRD1 inverse agonists: human HTR5A inverse agonism; HTR5A cell line, luminescence; inhibition, % at 9.3 µM; hit rate 0.083% among 340,000; P47898; AID 504634; in the data active means inhibition mostly above about 23%, no sharp cut-off; inactive means mostly below about 18%
# m5-HT2A agonist = agonists of mouse serotonin 5-HT2A receptor (HTR2A) | P35363 | CHO-K1 mHTR2A beta-arrestin complementation, luminescence; percent of 30 µM serotonin response | activation, % at 7.6 µM | hit rate 0.66% among 360,000 | AID 624169;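 active means activation above a run cutoff, the mean activation of all tested compounds plus 3 SD, cut at about 14% in these data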
# Target sequence (P35363 whole entry, looked up): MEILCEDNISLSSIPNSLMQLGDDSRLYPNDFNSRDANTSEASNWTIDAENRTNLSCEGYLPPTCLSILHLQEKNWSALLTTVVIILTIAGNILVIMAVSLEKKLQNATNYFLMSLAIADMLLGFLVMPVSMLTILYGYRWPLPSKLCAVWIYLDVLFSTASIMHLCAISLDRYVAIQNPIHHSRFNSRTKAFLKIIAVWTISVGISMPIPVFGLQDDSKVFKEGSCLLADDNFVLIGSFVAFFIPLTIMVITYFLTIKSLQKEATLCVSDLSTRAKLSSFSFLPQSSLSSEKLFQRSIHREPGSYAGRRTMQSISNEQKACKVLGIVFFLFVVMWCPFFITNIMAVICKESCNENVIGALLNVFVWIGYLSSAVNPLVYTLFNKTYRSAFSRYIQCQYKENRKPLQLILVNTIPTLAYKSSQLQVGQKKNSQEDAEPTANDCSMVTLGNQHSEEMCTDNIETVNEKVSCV
# A number is an active result; – = inactive; · = not tested or not shown. The list is not random: actives were taken first. Their share in the collection is about 1.6%.
SMILES,OPRM1-OPRD1 ag,HTR5A ag ctr,OPRM1-OPRD1 inv,HTR5A inv ctr,m5-HT2A agonist
COc1cc2c(cc1OC)C(c1ccc(-c3ccc(Cl)c(Cl)c3)o1)=NCC2,–,11,–,–,–
OCCN(CCO)c1ccc(C(c2ccc(Cl)cc2)c2ccc(N(CCO)CCO)cc2Cl)c(Cl)c1,–,–,–,–,–
CCn1c(N2CCN(S(=O)(=O)c3ccccc3C(F)(F)F)CC2)nc2ccccc21,–,13,–,–,–
COc1ccc(C(=O)O/N=C(\N)Cc2ccc(Cl)c(Cl)c2)cc1OC,22,42,–,–,–
COc1ccc(CC(=O)Nc2cccc(-c3nnc(-c4ccc(C)cc4)o3)c2)cc1OC,20,17,–,–,–
O=C(CCc1ccccc1)NC(c1cccs1)c1cc(Cl)c2cccnc2c1O (stereo not drawn),–,13,–,–,–
Cc1cccc2c1-c1sc(C(=O)NCCCN3CCC(C)CC3)cc1CO2,–,11,–,–,–
CC(=O)NC(c1ccc(C)cc1)c1cc(Cl)c2cccnc2c1O (stereo not drawn),–,–,–,–,–
O=C(CNC(=O)c1ccco1)NCC(=O)OCC(=O)c1ccc(Cl)c([N+](=O)[O-])c1,–,–,94,43,–
COC(=O)[C@]12CCCCC=C1N(Cc1ccccc1)C(=O)[C@H](CC(=O)NCC13CC4CC(CC(C4)C1)C3)C2,·,·,·,·,–
CCOc1cccc(/C=C/c2ccc3cccc(O)c3n2)c1O,–,–,–,–,–
Cc1ccc(CNC(=O)/C=C/c2ccccc2Cl)cc1,–,11,–,–,–
Cc1ccc2nc(-c3ccccc3)c(Cc3ccsc3)n2c1,·,·,·,·,–
NS(=O)(=O)c1ccc(NC(=O)COC(=O)c2cn(-c3ccccc3)nc2-c2ccc(F)cc2)cc1,–,12,–,–,–
CC[C@]12c3[nH]c4cc(-c5ccco5)ccc4c3CCN1C(=O)[C@@H](CC(=O)NCc1ccco1)C[C@@H]2C(=O)N1CCN(C(=O)C2CC2)CC1,–,4.4,–,–,–
c1ccc2c(CC3=NCCN3)cccc2c1,–,–,–,–,–
CCCc1nc2c(Cl)cc(C(F)(F)F)cn2c1Cc1ccc(OC)cc1C,·,·,·,·,–
COc1ncccc1-c1cc2nc(NCCNC(C)=O)n(C)c(=O)c2s1,·,·,·,·,–
O=C(O/N=C1/CCSc2ccccc21)c1ccc(F)cc1,–,10,–,–,–
O=C(NCc1ccccc1)c1cc(C2COCCN2C(=O)c2ccc(Cl)cc2)on1 (stereo not drawn),·,·,·,·,–
COc1ccccc1-c1ccc(SCc2ccc(F)cc2)nn1,–,9.5,–,–,–
CCOC(=O)c1csc(NC(=O)c2ccc(S(=O)(=O)N(CC)CC)cc2)n1,–,12,–,–,–
O=C(CN1C(=O)C2C3C=CC(C3)C2C1=O)OCC(=O)c1ccc(Cl)cc1 (stereo not drawn),–,–,–,–,–
Cn1c(=O)c2c(nc(NCc3ccco3)n2C/C=C/c2ccccc2)n(C)c1=O,–,11,–,–,–
CCCn1c(SCC(=O)c2ccc3c(c2)NC(=O)CO3)nc2ccccc21,–,–,–,–,–
SMILES,OPRM1-OPRD1 ag,HTR5A ag ctr,OPRM1-OPRD1 inv,HTR5A inv ctr,m5-HT2A agonist
O=c1cc2oc3cc(O)c(O)cc3c(-c3ccccc3[N+](=O)[O-])c-2cc1O,–,–,50,44,–
COc1ccccc1C(=O)OCC(=O)NC(C)CCc1ccccc1 (stereo not drawn),–,13,–,–,–
Cc1ccc(CSCc2nc3ccccc3[nH]2)cc1,–,–,–,–,–
C#CCOCCOCCOCCNc1nc(N2CCN(C(=O)CCCCCCCCCCNC(=O)[C@H]([C@@H](C)CC)n3cc(CCCCCN)nn3)CC2)nc(N2CCN(C(=O)CCCCCCCCCCNC(=O)[C@H]([C@@H](C)CC)n3cc(CCCCN=C(N)N)nn3)CC2)n1,–,–,–,–,16
CCN(CC)c1ccc(/C=N/NC(=S)NCc2ccc(OC)cc2)cc1,–,–,–,–,–
Cc1cccc(C)c1C(O)c1ncc(-c2cccc3ccccc23)[nH]1 (stereo not drawn),·,·,·,·,–
COCCN(C(=O)COC(=O)c1ccc(C)o1)c1c(N)n(Cc2ccccc2)c(=O)[nH]c1=O,–,–,–,–,–
CC(C)(C)NC(=O)CC1C[C@H](C(=O)N2CCOCC2)[C@@]2(CCC3CCCC3)c3[nH]c4ccccc4c3CCN2C1=O (stereo partly drawn),–,8.6,–,–,–
CN(C)CCN1CCN(C2CN(Cc3ccc(F)cc3)S(=O)(=O)C2)CC1 (stereo not drawn),·,·,·,·,–
O=C(Nc1ccc(Br)cc1F)c1nc[nH]c1C(=O)N1CCc2ccccc2C1,·,·,·,·,–
OC(c1cccc(Cl)c1)c1ncc(-c2ccc(Oc3ccccc3)cc2)[nH]1 (stereo not drawn),·,·,·,·,–
Oc1ccccc1C1=NC(c2ccccc2)NC(c2ccccc2)C1 (stereo not drawn),·,·,·,·,–
N#CC1=C(SCC(=O)Nc2cccc3cccnc23)NC(=O)C(C#N)C12CCCCC2 (stereo not drawn),–,–,–,–,16
COc1ccc2[nH]c3c(c2c1)CCN1C(=O)C(CC(=O)NCC24CC5CC(CC(C5)C2)C4)C[C@H](C(=O)N2CCOCC2)[C@@]31CCC1CCCC1 (stereo partly drawn),–,4.4,–,–,–
Cc1ccc(S(=O)(=O)N2CCN(C(=O)c3cc(S(=O)(=O)N4CCOCC4)ccc3Cl)CC2)c(C)c1,–,13,–,–,–
O=C(CNC(=O)c1ccco1)OCC(=O)c1ccc([N+](=O)[O-])cc1,–,–,–,–,–
Cn1cc(CN2CCC(C(=O)Nc3ccc(Oc4ccccc4F)cc3)CC2)cn1,–,–,–,–,–
COC(=O)Cc1c(O)ccn(CCc2c[nH]c3ccc(OC)cc23)c1=O,–,–,–,–,–
COc1ccccc1CCC(=O)Nc1ccc(S(=O)(=O)Nc2ncccn2)cc1,·,·,·,·,–
COC(=O)C(NS(=O)(=O)c1ccccc1Br)C(C)C (stereo not drawn),–,14,–,–,–
COc1ccc(CN2C[C@@H](CO)O[C@@H](n3cnc4c(N(C)C)ncnc43)C2)cc1,·,·,·,·,–
CC[C@]12c3[nH]c4cc(-c5ccco5)ccc4c3CCN1C(=O)[C@@H](CC(=O)NCC13CC4CC(CC(C4)C1)C3)C[C@@H]2C(=O)N1CCN(C(=O)C2CC2)CC1,–,–,–,–,–
Cc1ccc(-c2noc(CSc3nnc(Cc4cccs4)n3-c3ccccc3)n2)cc1,–,–,–,–,21
COc1ccc(NC(=O)N2CCCC(c3nc(-c4ccc(C(C)C)cc4)no3)C2)cc1 (stereo not drawn),–,12,–,–,–
CCc1nnc(NS(=O)(=O)c2ccc(Nc3ccc([N+](=O)[O-])c4nonc34)cc2)s1,–,–,36,31,–
SMILES,OPRM1-OPRD1 ag,HTR5A ag ctr,OPRM1-OPRD1 inv,HTR5A inv ctr,m5-HT2A agonist
O=C(OCc1nc2ccccc2s1)c1ccc([N+](=O)[O-])o1,–,20,–,–,–
CN(C)CCCN(C(=O)c1ccc(N2C(=O)CCC2=O)cc1)c1nc2c(F)cccc2s1,–,13,–,–,–
O=C(Cc1ccccc1F)Nc1cccc(S(=O)(=O)N2CCCCC2)c1,·,·,·,·,–
CCN(C(=O)c1cccs1)c1nc(-c2ccc(OC)cc2)cs1,–,–,–,–,–
CNC[C@@H](CC1CCCCC1)NC[C@H](CC(C)C)NCCc1cccc(C(F)(F)F)c1,25,13,–,–,–
COc1cc(OC)c(NS(=O)(=O)c2cc(C(=O)NCCCN3CCOCC3)ccc2C)cc1Cl,·,·,·,·,–
CCOc1ccc(NC(=O)NCCN2CCN(c3cccc(C)c3C)CC2)cc1,–,11,–,–,–
